An excerpt weighted towards active compounds, which were near 7% of everything screened.
ATXN2 expr inh – inhibitors of ATXN2 expression. 0.72% of 360,000 active. AID 1745845. HEK-293 ATXN2-luciferase reporter, luminescence, 24 h. Potency, µM (series often up to 57 µM), usual class: inhibitors; note: nearly all actives have a fitted effect of over 55% in size
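qHTS (up to 57 uM final) was run with 24 h compound exposure of reporter cells at 37 °C. Each well was multiplexed: SteadyGlo luminescence measured ATXN2-luciferase expression after a fluorogenic Gly-Phe-AFC viability readout (25 uM final).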
DRD3 antagonist – D3 dopamine receptor (human) antagonism; P35462; D3R cells, DiscoveRx beta-arrestin luminescence, antagonist mode; stronger effect = lower value; max response, negative = inhibition, %; 2.5% of 360,000 active; in the data active = max response below about -50%; inconclusive = no clear call, values can overlap the other calls
Target sequence (P35462 whole entry, looked up): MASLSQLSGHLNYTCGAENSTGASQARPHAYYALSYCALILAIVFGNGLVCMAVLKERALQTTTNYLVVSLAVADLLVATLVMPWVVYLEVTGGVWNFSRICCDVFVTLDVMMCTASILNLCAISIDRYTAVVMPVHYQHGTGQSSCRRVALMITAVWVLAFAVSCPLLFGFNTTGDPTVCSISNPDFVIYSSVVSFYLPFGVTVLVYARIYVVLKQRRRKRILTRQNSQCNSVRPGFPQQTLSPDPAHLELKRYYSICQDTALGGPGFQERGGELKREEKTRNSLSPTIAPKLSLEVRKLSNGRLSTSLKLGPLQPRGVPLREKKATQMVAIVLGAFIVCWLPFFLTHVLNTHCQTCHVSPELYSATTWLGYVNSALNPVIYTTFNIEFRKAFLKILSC
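Cells expressing the human receptor were seeded at 1500 cells/well, incubated overnight at 37 degrees C in 5% CO2, then exposed to library compounds with dopamine controls for 90 minutes at 37 degrees C before luminescent detection.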
S2 tox – cell viability loss in ATXN counter-screen; 0.49% of 400,000 active; S2 cells (HEK-293 line with an ATXN2-luciferase reporter) viability, CellTiter-Fluor protease fluorescence, 24 h; Potency, µM (top dose mostly 56.7 µM), most hits filed as cytotoxic; note: nearly all actives have a fitted effect of over 40% in size
D3 ag – activates the human D3 dopamine receptor; P35462; D3R DiscoveRx beta-arrestin cells, luminescence, 90 min; max activation, %; 0.58% of 410,000 active; AID 652048; in the data active = max activation above about 30%
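Cells at 1500/well, incubated overnight, then treated with pinned compounds (dopamine as control) for 90 min at 37 degrees C. DiscoveRx reagent added for 30 - 60 minutes at room temperature; luminescence read.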
IL-1B inflam inh – inhibitors of inflammasome signaling (IL-1 beta secretion) | THP-1 LPS/ATP IL-1B secretion, AlphaLISA, 16 h; stronger effect = lower value | activity change, % at 57.5 µM | 4.7% of 360,000 active | AID 743279; in the data active = activity change below about -50%; inconclusive = mostly about -30% to -49%
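THP-1 cells pretreated 1 hr with compounds (up to 57.5 uM final), then stimulated with LPS (250 ng/mL final) plus ATP (1.25 mM final); secreted IL-1B measured by AlphaLISA after 16 hr, decreased signal indicating inhibition.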
a7 integrin act – activators of alpha7 integrin expression for muscular dystrophy | alpha7betagal myoblasts, beta-gal FDG fluorescence, 48 h | 0.064% of 350,000 active | Potency, µM (series often up to 38.3 µM), hits mostly activators; note: nearly all actives have a fitted effect of over 60% in size
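Alpha7betagal+/- myoblasts (passage 13) were plated 16-24 hr, then exposed to compounds (1:260 dilution of DMSO stock) for 48 hours at 37C. After MPER lysis, β-galactosidase reporter activity was read as FDG fluorescence (ex 480/em 540) after 30 minutes.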
Numbers stand for hits; . = inactive; ? = inconclusive; / = not tested or not shown. Unless noted, calls come from the whole dose curve; as a rule, active = well fitted curve in the direction sought with a large enough effect; inconclusive = small, poorly fitted or top-dose-only effect, or another doubt; inactive = no such curve, though single readings can be large; an effect the other way counts as inactive or inconclusive.

SMILES	ATXN2 expr inh	DRD3 antagonist	S2 tox	D3 ag	IL-1B inflam inh	a7 integrin act
Cc1ccc(SCCNC(=O)c2ccccc2)cc1	.	.	.	.	.	.
N/C(Cc1cccc2ccccc12)=N\OC(=O)Cc1cccs1	.	.	.	.	.	.
Cc1ccccc1/C=C1\Sc2ccc(C(=O)N3CCN(c4ccccn4)CC3)cc2N(C)C1=O	.	.	?	.	.	.
Cc1c(C(=O)N2CCN(CCc3ccccc3)CC2)oc2ccccc12	.	-86	.	.	.	.
COc1ccc2c(CN3CCN(c4ccccc4OC)CC3)cc(=O)oc2c1	.	?	.	.	.	/
COc1cc(C(=O)N2CCN(C/C=C/c3ccccc3)CC2)cc(OC)c1OC	.	.	.	33	.	.
CC(=O)C1=C(c2ccc(C)cc2)N(C(C)=O)n2c(nnc2C2CCCCC2)S1	/	/	/	.	/	/
COc1ccc(C(C(=O)Nc2ccc(C(C)C)cc2)N(Cc2ccco2)C(=O)CC2NC(=O)NC2=O)cc1 (stereo not given)	.	.	.	.	-70.0	.
Cc1cccc(NC(=O)CSc2nnc(-c3ccco3)c(-c3ccco3)n2)c1C	.	.	.	.	-87	.
COC(=O)c1cc(CN2CCN(c3ccccc3C)CC2)ccc1O	.	-80	.	.	.	.
COc1ccccc1CN(C)C(=O)c1cccc(S(=O)(=O)N2CCN(Cc3ccccc3)CC2)c1	.	.	.	.	-54	.
Cc1ccc(S(=O)(=O)CC(C)N2CCOCC2)c(S(=O)(=O)CC(C)N2CCOCC2)c1 (stereo not given)	.	.	.	.	.	.
CC1CCN(Cc2c(C#N)c3ccccc3n2C)CC1	.	-75.4	.	.	?	.
O=C(/C=C/c1ccccc1Cl)c1ccc(O)cc1	.	.	.	.	-95.2	.
O=C(CSc1ccc(Cl)cc1)Nc1ccc(N2CCN(C(=O)c3ccco3)CC2)cc1	?	.	.	.	-68	.
O=c1ccn([C@@H]2O[C@H](CNCc3c(OCc4ccccc4F)ccc4ccccc34)[C@@H](O)[C@H]2O)c(=O)[nH]1	.	.	?	.	-58	/
S=c1nc2ccccc2c2nc(-c3ccccc3Br)[nH]n12	25µM	.	?	.	.	.
c1ccc(N2CCN(Cc3cn4cccnc4n3)CC2)cc1	.	-59	.	.	.	.
Cc1ccnc(NC(=O)CCC2COc3ccccc3O2)c1 (stereo not given)	.	.	.	.	.	.
O=C(COC(=O)CNS(=O)(=O)c1c(Cl)cccc1Cl)Nc1ccccc1Sc1ccccc1	.	.	.	.	.	.
CC(=O)N1N=C(c2ccc(Cl)cc2)OC1c1ccc(C(C)C)cc1 (stereo not given)	.	.	.	.	.	.
CCC(CC)C(=O)N1CCN(c2ccccc2)CC1	.	.	.	.	.	.
COc1ccc(/C=C2\SC(=S)N(CCCC(=O)Nc3ccc(O)cc3)C2=O)cc1	.	.	.	.	-59	.
CCCCOc1ccccc1NC(=O)CC1Nc2ccccc2NC1=O (stereo not given)	.	.	.	.	?	.
COc1ccc(NC(=O)c2ccc(-c3ccc([N+](=O)[O-])cc3)o2)cc1	.	.	.	.	.	.
SMILES	ATXN2 expr inh	DRD3 antagonist	S2 tox	D3 ag	IL-1B inflam inh	a7 integrin act
COc1ccc(C(=O)NCCCNC(=O)c2ccccn2)cc1	.	.	.	.	.	.
C[C@@H]1CC=C[C@H]2[C@H]1C(=O)N(Cc1ccccc1)[C@H]2c1ccc(-c2ccoc2)cc1F	.	-62	?	.	.	.
NS(=O)(=O)OCCCc1ccc(C(F)(F)F)cc1	.	.	.	.	.	.
CCOC(=O)c1cnc(-n2nc(C)cc2C)nc1N(CC)CC	.	-59	.	.	.	.
O=C(Nc1ccccc1N1CCCC1)C1CC(=O)N(Cc2ccccc2)C1 (stereo not given)	.	.	.	.	.	.
CC12CCC(=O)N1C(C(=O)Nc1ccc(Cl)c(Cl)c1)CS2 (stereo not given)	.	.	.	.	-50.1	.

From PubChem
